# According to PubChem BioAssay:
# This is one part of the list. Active and inactive are the calls of the source.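 Rule for the calls: active = mean percent inhibition of the KCNQ2 thallium signal more than 5 SD above the buffer-only control wells; inactive = the rest.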
# Target: Potassium voltage-gated channel subfamily KQT member 2 (Rattus norvegicus) (UniProt O88943)
# Test: KCNQ2 channel inhibition, selectivity assay for KCNQ1 inhibitor project, cell-based (AID 651746);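 note: KCNQ2 expressed in CHO cells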;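 for inhibition: 0% = buffer control wells and 100% = XE-991 inhibitor control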
# Settings: KCNQ2 cells, FluxOR thallium flux fluorescence, at 10 µM; active compounds read high
# Potassium voltage-gated channel subfamily KQT member 2 (Rattus norvegicus), sequence (O88943 whole entry, looked up): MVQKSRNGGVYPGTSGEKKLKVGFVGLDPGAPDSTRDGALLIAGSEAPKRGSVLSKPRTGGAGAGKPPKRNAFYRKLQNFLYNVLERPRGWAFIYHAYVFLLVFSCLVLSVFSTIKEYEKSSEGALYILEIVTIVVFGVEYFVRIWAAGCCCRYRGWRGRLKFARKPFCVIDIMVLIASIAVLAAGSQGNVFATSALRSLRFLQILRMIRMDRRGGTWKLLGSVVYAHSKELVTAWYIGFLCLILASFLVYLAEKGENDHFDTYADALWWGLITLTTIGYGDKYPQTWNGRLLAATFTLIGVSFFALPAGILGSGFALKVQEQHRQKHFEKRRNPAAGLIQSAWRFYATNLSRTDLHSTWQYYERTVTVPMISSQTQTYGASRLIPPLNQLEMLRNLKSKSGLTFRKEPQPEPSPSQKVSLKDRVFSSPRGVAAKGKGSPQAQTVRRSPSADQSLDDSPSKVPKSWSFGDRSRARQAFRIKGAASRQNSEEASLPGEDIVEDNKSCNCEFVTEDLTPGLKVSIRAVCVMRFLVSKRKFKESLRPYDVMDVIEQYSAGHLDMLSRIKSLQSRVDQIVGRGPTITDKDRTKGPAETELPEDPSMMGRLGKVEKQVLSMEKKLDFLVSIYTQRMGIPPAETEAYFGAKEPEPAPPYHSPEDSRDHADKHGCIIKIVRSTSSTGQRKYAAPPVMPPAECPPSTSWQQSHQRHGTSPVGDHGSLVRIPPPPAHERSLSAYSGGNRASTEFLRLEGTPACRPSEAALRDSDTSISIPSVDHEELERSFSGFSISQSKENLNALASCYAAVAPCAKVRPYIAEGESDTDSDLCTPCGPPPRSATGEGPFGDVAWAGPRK
SMILES,inhibition,outcome
O=C(NCCc1ccccc1)c1ccc2c(c1)N(Cc1ccccc1)CCS2,101% (active),
COc1ccc(S(=O)(=O)/N=C2\C=C(NS(=O)(=O)c3ccccc3)C(=O)c3ccccc32)cc1,,inactive
CCn1c(C)c(C)c2cc(C(=O)N3CCN(c4cccc(C)c4C)CC3)ccc21,66.3% (active),
Cc1cccc(-n2cc(CN3CCN(C(=O)c4ncn[nH]4)CC3)c(-c3cccc(F)c3)n2)c1,,inactive
CCOC(=O)C1CCN(c2ncnc3c2oc2ccc(Br)cc23)CC1,129% (active),
CCc1noc(C)c1C(=O)Oc1ccc(N(C)S(=O)(=O)c2ccc(C)c(C)c2)cc1,95.3% (active),
S=C(NCC1CCCO1)N1CCN(c2ccc(Cl)c(Cl)c2)CC1 (stereo not given),76% (active),
O=C(Nc1ccc2ccccc2c1)Nc1ccc2snnc2c1,,inactive
CC1CCCN(C(C(=O)Nc2ccc(C(C)C)cc2)c2ccc3c(c2)OCO3)C1 (stereo not given),99.7% (active),
CCOc1ccc(CN2CCN(Cc3c[nH]c4ccccc34)CC2)cc1,,inactive
COc1ccc(-c2csc3ncnc(N4CCN(S(=O)(=O)c5cccc(F)c5)CC4)c23)cc1,77% (active),
Cc1cc(Br)ccc1NC(=O)c1cnc(N2CCN(c3ccccn3)CC2)c2ccccc12,94.7% (active),
Cc1nc(N2CCN(c3ccccn3)CC2)c2c(C)c(C(=O)Nc3ccc(F)cc3)sc2n1,141% (active),
CC(C)OC(=O)C(C#N)c1nc2ccccc2nc1N1CCN(Cc2ccccc2)CC1 (stereo not given),100% (active),
CC(C)OCCCNc1ncnc2c1[nH]c1ccc(F)cc12,,inactive
